# Results published in PubChem BioAssay AID1159580 (chemical genetic matrix, 2015).
# The whole screen tested about 5,500 compounds, of which about 2,000 (36%) were called active. Another 18% or so got no clear call; they are omitted. The list shows a part of the results. Unmarked numbers belong to inactive results. No stated cut-off is given here; in the data, active means normalized growth mostly below about 0.91 (no sharp cut-off); inconclusive means no clear call, values can overlap the other calls; inactive means mostly above about 0.92.
# Experiment: chemical genetic growth profiling, strain panel (AID 1159580);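 further: tested at 20 µM; growth read once vehicle control cultures reached saturation at 30 °C; 1 = growth at the plate median or of vehicle wells; lower values mean less growth of the strain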
# Conditions: growth OD
structure (smiles),measurement,setting,value
Cc1cc(/C=N/NC(N)=S)c2c(C)ccc(C(C)C)cc1-2,normalized growth,"S. cerevisiae deletion strains, locus YAL013W, strain DEP1, hits give low values",1.02
same,normalized growth,"S. cerevisiae deletion strains, locus YBR229C, strain ROT2, hits give low values",1.04
same,normalized growth,"S. cerevisiae deletion strains, locus YCL061C, strain MRC1, hits give low values",1.02
same,normalized growth,"S. cerevisiae deletion strains, locus YDL101C, strain DUN1, hits give low values",1.05
same,normalized growth,"S. cerevisiae deletion strains, locus YDL134C, strain PPH21, hits give low values",1.01
same,normalized growth,"S. cerevisiae deletion strains, locus YDR150W, strain NUM1, hits give low values",1
same,normalized growth,"S. cerevisiae deletion strains, locus YEL061C, strain CIN8, hits give low values",1.01
same,normalized growth,"S. cerevisiae deletion strains, locus YGR078C, strain PAC10, hits give low values",1.01
same,normalized growth,"S. cerevisiae deletion strains, locus YHR030C, strain SLT2, hits give low values",1.12
same,normalized growth,"S. cerevisiae deletion strains, locus YHR087W, strain rtc3, hits give low values",1.06
same,normalized growth,"S. cerevisiae deletion strains, locus YJR043C, strain POL32, hits give low values",1.01
same,normalized growth,"S. cerevisiae deletion strains, locus YJR075W, strain HOC1, hits give low values",1.02
same,normalized growth,"S. cerevisiae deletion strains, locus YLR039C, strain RIC1, hits give low values",1.02
same,normalized growth,"S. cerevisiae deletion strains, locus YLR058C, strain SHM2 (second series), hits give low values",1.03
same,normalized growth,"S. cerevisiae deletion strains, locus YLR085C, strain ARP6, hits give low values",1.03
same,normalized growth,"S. cerevisiae deletion strains, locus YLR262C, strain YPT6, hits give low values",1.02
same,normalized growth,"S. cerevisiae deletion strains, locus YML094W, strain GIM5, hits give low values",1.07
same,normalized growth,"S. cerevisiae deletion strains, locus YMR219W, strain ESC1, hits give low values",1.03
same,normalized growth,"S. cerevisiae deletion strains, locus YMR263W, strain SAP30, hits give low values",0.986
same,normalized growth,"S. cerevisiae deletion strains, locus YNL153C, strain GIM3, hits give low values",1.02
same,normalized growth,"S. cerevisiae deletion strains, locus YNL298W, strain CLA4 (second series), hits give low values",1.05
same,normalized growth,"S. cerevisiae deletion strains, locus YNL322C, strain KRE1, hits give low values",1.06 [resistant] (active)
same,normalized growth,"S. cerevisiae deletion strains, locus YNR030W, strain Alg12, hits give low values",1.08
same,normalized growth,"S. cerevisiae deletion strains, locus YPL055C, strain LGE1, hits give low values",1.04
same,normalized growth,"S. cerevisiae deletion strains, locus YPL241C, strain CIN2, hits give low values",1.01
same,normalized growth,"S. cerevisiae deletion strains, locus YPR135W, strain CTF4, hits give low values",1.17
same,normalized growth,"S. cerevisiae strains, strain wild type, hits give low values",1.02
